PrPC TRFRET: reduces human prion protein on the cell surface. P04156. cell surface PrPC, TR-FRET read-out. inhibition, % at 13.8 µM. AID 720596. 370,000 compounds, 0.43% hits; in the data active = inhibition above about 24%
BJeLR lethal: BJeLR cell viability loss; inhibition, % (no concentration beside the values); AID 1554; BJeLR (HRASV12) viability, CellTiter-Glo ATP luminescence, 48 h; 300,000 compounds, 0.17% hits; in the data active = inhibition above about 50%
RecA intein inh: blocks M. tuberculosis RecA intein splicing. 290,000 compounds, 0.75% hits. inhibition, % (no concentration beside the values). P9WHJ3. cell-free RecA intein splicing, fluorescence; in the data active = inhibition above about 30%
Target sequence (P9WHJ3 whole entry, looked up): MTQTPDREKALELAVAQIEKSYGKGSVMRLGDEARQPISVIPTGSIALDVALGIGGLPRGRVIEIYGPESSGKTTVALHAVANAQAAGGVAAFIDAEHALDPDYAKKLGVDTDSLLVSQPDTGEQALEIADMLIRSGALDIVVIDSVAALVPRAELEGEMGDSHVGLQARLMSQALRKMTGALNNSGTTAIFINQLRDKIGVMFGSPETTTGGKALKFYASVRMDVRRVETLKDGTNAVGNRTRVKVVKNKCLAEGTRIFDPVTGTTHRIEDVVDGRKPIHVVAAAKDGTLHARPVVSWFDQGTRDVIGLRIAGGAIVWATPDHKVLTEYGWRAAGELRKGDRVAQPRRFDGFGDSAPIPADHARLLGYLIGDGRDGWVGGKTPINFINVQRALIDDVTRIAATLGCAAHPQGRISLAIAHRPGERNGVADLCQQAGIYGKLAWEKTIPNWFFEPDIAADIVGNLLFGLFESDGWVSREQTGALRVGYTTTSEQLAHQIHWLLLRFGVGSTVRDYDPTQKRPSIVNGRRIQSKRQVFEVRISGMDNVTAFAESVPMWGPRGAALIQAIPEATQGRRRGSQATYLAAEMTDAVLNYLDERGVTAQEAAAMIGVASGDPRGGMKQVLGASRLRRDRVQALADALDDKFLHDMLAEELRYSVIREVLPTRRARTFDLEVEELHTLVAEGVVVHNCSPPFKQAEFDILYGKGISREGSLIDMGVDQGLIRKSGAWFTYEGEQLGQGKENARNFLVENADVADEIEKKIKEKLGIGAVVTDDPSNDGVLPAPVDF
PfHsp40 rescue: restores yeast growth despite PfHsp40 toxicity | S. cerevisiae expressing PfHsp40, growth rescue, ATP luminescence | growth rescue, % at 12.5 µM | 340,000 compounds, 0.68% hits; in the data active = growth rescue above about 28%, passing the limit was not always enough;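 also: yeast W303a lacking pdr1 and pdr3 grown in galactose medium; growth measured after three days at 30 °C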
PrP UTR inh: inhibition of PrP 5' UTR reporter expression. cell-based PrP 5' UTR mRNA reporter, plate reader. inhibition, % (no concentration beside the values). 340,000 compounds, 0.35% hits; in the data active = inhibition above about 52%
PriA SSB inh: K. pneumoniae PriA-SSBct interaction inhibition; AlphaScreen SSBct-PriA binding, biotinylated peptide; inhibition, % at 33 µM; 430,000 compounds, 0.6% hits; AID 1272365; in the data active = inhibition mostly above about 37%, no sharp cut-off; inactive = mostly below about 20%
Each line names hits and unclear results; the compound was inactive in the other large screens; ! = not active in a repeat. In the library only some 1.9% were active in any assay of this set; here they are far more common.

Nc1ccc2nc(-c3ccc(N)c(Cl)c3)[nH]c2c1	PriA SSB inh 44
O=C(Nc1ccc2c(c1)OCO2)c1csc2nc(-c3ccc(F)cc3)cn12	none (no result: PrPC TRFRET, BJeLR lethal, RecA intein inh, PfHsp40 rescue, PrP UTR inh)
CC(=O)Cc1nsc(NC(=O)c2cc(-c3ccc(Cl)cc3[N+](=O)[O-])oc2C)n1	none (no result: PrPC TRFRET, BJeLR lethal, RecA intein inh, PfHsp40 rescue, PrP UTR inh)
CC/C(=C\c1ccc(N(C)C)cc1)c1ccncc1	PriA SSB inh 49 (no result: BJeLR lethal, RecA intein inh)
O=C(Cn1cc(S(=O)(=O)c2ccccc2)c2ccccc21)NCC1CCCO1 (stereo not drawn)	none (no result: PrPC TRFRET, BJeLR lethal, RecA intein inh, PfHsp40 rescue, PrP UTR inh)
CCN1CCCc2cc(CCNC(=O)c3ccccc3C(F)(F)F)ccc21	PriA SSB inh 59 (no result: PrPC TRFRET, BJeLR lethal, RecA intein inh, PfHsp40 rescue, PrP UTR inh)
O=C1/C(=C/c2ccncc2)CCC/C1=C\c1ccncc1	BJeLR lethal 68
CC1=NCCN1	none (no result: PrPC TRFRET, BJeLR lethal, RecA intein inh, PfHsp40 rescue, PrP UTR inh)
c1ccc(-c2nc3ccc(Cc4ccc5nc(-c6ccccn6)[nH]c5c4)cc3[nH]2)nc1	PriA SSB inh 88 (no result: PrPC TRFRET, BJeLR lethal, RecA intein inh, PfHsp40 rescue, PrP UTR inh)
O=C1/C(=C/c2ccc(O)c([N+](=O)[O-])c2)SC(=S)N1Cc1ccccc1	none
O=C(Nc1nc(-c2ccccn2)cs1)c1ccccc1	PriA SSB inh 101 (no result: PrPC TRFRET, BJeLR lethal, RecA intein inh, PfHsp40 rescue, PrP UTR inh)
CSc1nc(N)c2c(n1)OC(N)=C(C#N)C2c1cccnc1 (stereo not drawn)	none
Cc1ccccc1CCC(=O)N[C@H](c1cccnc1)C1CCOCC1	none (no result: PrPC TRFRET, BJeLR lethal, RecA intein inh, PfHsp40 rescue, PrP UTR inh)
Cc1cc(-c2nnc(SCC(=O)Nc3nccs3)o2)no1	PriA SSB inh 78
Cc1cc(-c2nnc(SCC(=O)Nc3ccccn3)o2)no1	none
O=C(O)c1ccc(C2CCCCC2)cn1	PriA SSB inh 116
Cc1ccc(C)c(C(=O)O/N=C(\N)c2ccc(Br)cc2)c1	PfHsp40 rescue 502
CC(C)Cc1nc(N2CCN(C(=O)c3ccco3)CC2)c(C#N)c2c1CCCC2	none
COc1ccc(N2CCN(Cc3csc(C)c3-c3ccc(C)cc3)CC2)cc1	PriA SSB inh 91
CCN(CC)C(=O)CC(c1ccc(N(C)C)cc1)c1c(OC)cc(OC)c2c(-c3ccccc3)cc(=O)oc12 (stereo not drawn)	PriA SSB inh 48
CCN1/C(=C/c2ccc3ccccc3[n+]2CC)C=Cc2ccccc21	BJeLR lethal 62, PfHsp40 rescue 166
C/C(=C\c1ccc(N)cc1)c1nc2ccccc2[nH]1	none
CCCN1CCCc2cc(CCNC(=O)COc3ccc(OC)cc3)ccc21	PriA SSB inh 74 (no result: PrPC TRFRET, BJeLR lethal, RecA intein inh, PfHsp40 rescue, PrP UTR inh)
COc1ccc(OC)c(Nc2cc(C(=O)NCCCN3CCOCC3)c3ccccc3n2)c1	none
O=C(NCc1ccco1)C(=O)Nc1ccc(N2CCCCS2(=O)=O)cc1	none (no result: PrPC TRFRET, BJeLR lethal, RecA intein inh, PfHsp40 rescue, PrP UTR inh)
O=C(c1cccc(Cl)c1)N1N=C(c2ccc(Br)cc2)C[C@H]1c1ccco1	none (no result: PrPC TRFRET, BJeLR lethal, RecA intein inh, PfHsp40 rescue, PrP UTR inh)
O=C(Nc1nc(-c2ccccn2)cs1)c1ccncc1	PriA SSB inh 157 (no result: PrPC TRFRET, BJeLR lethal, RecA intein inh, PfHsp40 rescue, PrP UTR inh)
CC/C(O)=C(\C#N)c1nc2ccccc2[nH]1	none (no result: PrPC TRFRET, BJeLR lethal, RecA intein inh, PfHsp40 rescue, PrP UTR inh)
CCCN1CCCc2cc(CCNS(=O)(=O)c3ccccc3Br)ccc21	PriA SSB inh active! (no result: PrPC TRFRET, BJeLR lethal, RecA intein inh, PfHsp40 rescue, PrP UTR inh)
O=C(CCl)Nc1cc(S(=O)(=O)N2CCCCCC2)ccc1Cl	RecA intein inh 67
CO/N=C/c1ccc(N2CCOCC2)c([N+](=O)[O-])c1	none (no result: PriA SSB inh)
Cc1cccc(NC(=O)/C=C/c2ccc([N+](=O)[O-])s2)c1	BJeLR lethal 83
CCOC(=O)N1CCN(C(=O)c2ccc3c(c2)sc2nc(-c4ccc(OC)cc4)cn23)CC1	none
COC(=O)c1cc(NCc2ccccc2F)ccc1N1CCOCC1	none (no result: BJeLR lethal)
O=C(Nc1ccn2nccc2c1)NC1CCCCC1	none (no result: PrPC TRFRET, BJeLR lethal, RecA intein inh, PfHsp40 rescue, PrP UTR inh)
CN1CCN(c2nc(-c3ccccn3)nc3ccccc23)CC1	PriA SSB inh 46
O=C(Nc1ccc(Cl)cn1)c1cc2ccccc2o1	none
O=C(C1CCCO1)N1CCc2ccc(NS(=O)(=O)Cc3ccccc3F)cc21 (stereo not drawn)	none (no result: PrPC TRFRET, BJeLR lethal, RecA intein inh, PfHsp40 rescue, PrP UTR inh)
CCN1CCN(CCNC(=O)c2ccc(/C=C3/Sc4ccccc4N(Cc4ccccc4C)C3=O)cc2)CC1	BJeLR lethal 76
COc1ccccc1CN(C)CC(=O)Nc1cccc(S(=O)(=O)N2CCCC2)c1	none (no result: BJeLR lethal, RecA intein inh)
N#CC(C#N)=C(/C=C/c1cccs1)C1CC1	PriA SSB inh 42 (no result: PrPC TRFRET, BJeLR lethal, RecA intein inh, PfHsp40 rescue, PrP UTR inh)
O=C(Nc1nc(-c2ccccn2)cs1)c1ccc(C(=O)c2ccccc2)cc1	none (no result: PrPC TRFRET, BJeLR lethal, RecA intein inh, PfHsp40 rescue, PrP UTR inh)
CC1Oc2ccccc2N(CC(=O)Nc2nc(-c3ccccn3)cs2)C1=O (stereo not drawn)	PriA SSB inh 58 (no result: PrPC TRFRET, BJeLR lethal, RecA intein inh, PfHsp40 rescue, PrP UTR inh)
CCN(CC)S(=O)(=O)c1ccc(N2C(=O)CC2(/C=C/c2ccccc2)C(=O)NC2CCCC2)cc1 (stereo not drawn)	none
CCCN1CCCc2cc(CCNC(=O)COc3ccc(Cl)cc3)ccc21	PriA SSB inh 73 (no result: PrPC TRFRET, BJeLR lethal, RecA intein inh, PfHsp40 rescue, PrP UTR inh)
CCCCCc1cc(=O)oc2c(C(CCN3CCCC3)c3ccc(N(C)C)cc3)c(OC)cc(OC)c12 (stereo not drawn)	PriA SSB inh 50
